Inconclusive results are not listed. A call without a number means that no potency is given here. Active and inactive are the calls of the source. Calls come from the whole dose curve; as a rule, active = well fitted inhibition curve with a large enough effect; inconclusive = small, poorly fitted or top-dose-only effect; inactive = flat fitted curve, though single readings scatter.
Test system: Zika virus NS2B-NS3 protease
Test: Primary screen GU AMC qHTS for Zika virus inhibitors (AID 1347154); note: nearly all actives have a fitted effect of over 70% in size
Conditions: Zika NS2B-NS3 unlinked protease, AMC fluorogenic substrate; series mostly up to 54.1 µM
From the text: Avindra Nath, Ph.D., National Institute of Neurological Disorders and Stroke (NINDS), Bethesda, MD
Radhakrishnan Padmanabhan, Ph.D., Georgetown University (GU), Washington D.C.
Zika Virus causes congenital defects, including microcephaly and is associated with Guillain-Barre syndrome, eningoencephalitis and myelitis in infected adult. […] Using a target-based approach, we hope to establish a screening paradigm to uncover novel, cell-active NS2B-NS3 protease (Zika Virus) specific inhibitors from NCATS' collection of small molecules using qHTS.
Early Translation Branch (ETB)
National Center for Advancing Translational Sciences (NCATS), Rockville, MD
National Institute of Health (NIH), Bethesda, Maryland
Padmanabhan lab provided the NS2B hydrophilic domain and NS3 protease domain in a noncovalent complex used for the unlinked assay. Control compound aprotinin is obtained from Thermo Scientific (#78432; Waltham, Massachusetts). NS2B-NS3 AMC substrate (Bz-Nle-Lys-Arg-Arg-AMC; Nle-KRR-AMC) purchased from Bachem (#I-1995; Torrance, CA). Ac-VKTGKR-AMC purchased from Genscript or Bachem, Ac-FAAGKR-AMC purchased from Genscript, Ac-GLVKRR-AMC purchased from Genscript, Ac-LKKR-AMC purchased from Genscript.
GU AMC unlinked NS2B-NS3 protease qHTS protocol
Briefly, 3 microL of Zika virus unlinked NS2B-NS3 protease (25 nM for linked final concentration), in assay buffer (10 mM Tris-HCl pH 8.0 with 0.01% Tween 20) was dispensed into a 1,536-well solid-bottom black plate (Greiner Bio One, Monroe, NC). […] Plates were then read immediately on a ViewLux High-throughput CCD imager (PerkinElmer, Waltham, MA) equipped with standard UV fluorescence optics (340(30) nm excitation, 450(20) nm emission) then incubated (room temperature, protected from light) for 15 minutes (~20% conversion). The change in fluorescence intensity over the 15-minute reaction period was normalized against no-inhibitor and no-enzyme controls and the resulting percent inhibition data were fitted to a 4-parameter Hill equation. Aprotinin was used as the intraplate control.
Potency is the fitted concentration of half-maximal effect.

SMILES	Potency
CCN(C(=O)c1c(O)c2c(Cl)cccc2n(C)c1=O)c1ccccc1	inactive
NC(=O)c1ncn([C@@H]2O[C@H](CO)[C@@H](O)[C@@H]2O)c1N	inactive
COc1cc(C[C@@H](CO)[C@H](CO)Cc2ccc(O)c(OC)c2)ccc1O	inactive
C[C@]12C=CC(=O)N[C@@H]1CC[C@H]1[C@H]3CC[C@@H](C(=O)Nc4cc(C(F)(F)F)ccc4C(F)(F)F)[C@@]3(C)CC[C@@H]12	inactive
COc1cc2c(cc1OC)[C@@H]1C(=O)c3ccc4c(c3O[C@@H]1CO2)C=CC(C)(C)O4	inactive
COc1ccc(S(=O)(=O)Nc2cccnc2Nc2ccc(O)cc2)cc1	inactive
COC[C@H](NC(=O)c1cnc(C)s1)C(=O)N[C@@H](COC)C(=O)N[C@@H](Cc1ccccc1)C(=O)[C@@]1(C)CO1	inactive
O=C1c2c(O)cccc2[C@@H]([C@@H]2O[C@H](CO)[C@@H](O)[C@H](O)[C@H]2O)c2cc(CO)cc(O)c21	inactive
CCCCCCCCCCCCc1ccc(S(=O)(=O)Nc2nncs2)cc1	inactive
CON=C(C(=O)N[C@@H]1C(=O)N2C(C(=O)O)=C(CSC(=O)c3ccco3)CS[C@H]12)c1csc(N)n1	inactive
C[C@@]12C[C@@]3(O)O[C@@H](O1)[C@]1(COC(=O)c4ccccc4)[C@@H]3C[C@@]12O[C@@H]1O[C@H](CO)[C@@H](O)[C@H](O)[C@@H]1O	inactive
CNC(=O)c1cccc(-c2ccc3c(N4CCOC[C@H]4C)nc(N4CCOC[C@H]4C)nc3n2)c1	24.1 µM (active)
COc1cc(CCc2cc(NC(=O)c3ccc(N4C[C@@H](C)N[C@@H](C)C4)cc3)n[nH]2)cc(OC)c1	inactive
c1ccc2c(Oc3nc(Nc4ccc(N5CCOCC5)cc4)c4ncn(C5CCCCC5)c4n3)cccc2c1	inactive
COc1cc([C@@H]2c3cc4c(cc3[C@H](O)[C@H]3COC(=O)[C@@H]23)OCO4)cc(OC)c1OC	inactive
COc1cccc2c1C(=O)c1c(O)c3c(c(O)c1C2=O)C[C@@](O)(C(=O)CO)C[C@H]3O[C@H]1C[C@H](N)[C@H](O)[C@H](C)O1	inactive
FC(F)(F)c1ccc(Nc2nc3ccc(Oc4ccnc(-c5ncc(C(F)(F)F)[nH]5)c4)cc3[nH]2)cc1	inactive
O=C(NC1CC1)c1cccc(-c2ccc3c(NC(=O)C4CC4)n[nH]c3c2)c1	inactive
C[C@H](NC(=O)Cc1cc(F)cc(F)c1)C(=O)N[C@H](C(=O)OC(C)(C)C)c1ccccc1	inactive
N#Cc1ccc(COC[C@H]2O[C@@H](n3c(NCc4ccc(Cl)c(Cl)c4)nc4c(N)ncnc43)[C@@H](O)[C@@H]2O)cc1	inactive

SMILES	Potency
CCCCCCCCCCCC(CC1OC(=O)C1CCCCCC)OC(=O)C(CC(C)C)NC=O (stereo not given)	inactive
COc1ccc(C=Cc2cc(OC)c(OC)c(OC)c2)cc1NC(=O)[C@H](N)CO	inactive
CC(=O)O[C@]1(C(C)=O)CC[C@H]2[C@@H]3C=C(C)C4=CC(=O)CC[C@]4(C)[C@@H]3CC[C@@]21C	inactive
C[C@H](NCc1ccc2c(c1)nc(NC(=O)c1ccc(-c3cn[nH]c3)s1)n2CCc1ccccc1)C(C)(C)C	inactive
Cc1cnc(Nc2ccc(N3CCN(C)CC3)cc2)nc1Nc1cccc(S(=O)(=O)NC(C)(C)C)c1	inactive
CCCNS(=O)(=O)Nc1ncnc(OCCOc2ncc(Br)cn2)c1-c1ccc(Br)cc1	inactive
CC(C)N(CC[C@H](c1ccccc1)c1cc(CO)ccc1O)C(C)C	inactive
O=C(C=Cc1ccc(CN(CCO)CCc2c[nH]c3ccccc23)cc1)NO	inactive
COC1=C(OC)C(=O)C(CC=C(C)CCC=C(C)CCC=C(C)CCC=C(C)CCC=C(C)CCC=C(C)CCC=C(C)CCC=C(C)CCC=C(C)CCC=C(C)C)=C(C)C1=O	inactive
CO[C@@H]1[C@@H](O)[C@H](O)[C@@H](n2c3c(Cl)cccc3c3c4c(c5c6cccc(Cl)c6[nH]c5c32)C(=O)NC4=O)O[C@@H]1CO	inactive
Cc1nc(NC(=O)N2CCC[C@@H]2C(N)=O)sc1-c1ccnc(C(C)(C)C(F)(F)F)c1	inactive
Oc1cc2c(cc1O)C1c3ccc(O)c(O)c3OCC1(O)C2 (stereo not given)	24.1 µM (active)
Nc1ncn([C@@H]2O[C@H](CO)[C@@H](O)[C@@H]2O)c(=O)n1	inactive
O=C(Nc1ccc(Oc2ccnc3[nH]ccc23)c(F)c1)c1cccn(-c2ccc(F)cc2)c1=O	inactive
CN(C)CC(=O)N1CCC(c2ccc(NC(=O)c3ncc(C#N)[nH]3)c(C3=CCCCC3)c2)CC1	inactive
O=C1NC(O)CCN1[C@@H]1O[C@H](CO)[C@H](O)[C@H]1O (stereo not given in full)	inactive
Cc1cnc(Nc2ccc(CN3CCOCC3)cc2)nc1Nc1cccc(S(=O)(=O)NC(C)(C)C)c1	inactive
Cc1cncc2cccc(S(=O)(=O)N3CCCN(C(=O)CN)C[C@@H]3C)c12	inactive
CCCCC(=O)O[C@]1(C(=O)CO)[C@@H](C)C[C@H]2[C@@H]3CCC4=CC(=O)C=C[C@]4(C)[C@@]3(F)[C@@H](O)C[C@@]21C	inactive
CCN(CC)CCNC(=O)c1c(C)[nH]c(C=C2C(=O)Nc3ccc(F)cc32)c1C	inactive
